What all share (experiment): NCI-60 one-dose screen, 48 h (100 = growth as untreated, 0 = no growth, -100 = all killed)
For one test, the system named is HT29 colon. Particulars: 10 µM unless noted.
The next test deals with SNB-75 CNS. To be noted: 10 µM unless noted.
A further test deals with SNB-19 CNS. Particulars: 10 µM unless noted.
A further test has as its system U251 CNS. To be noted: 10 µM unless noted.
A further test concerns PC-3 prostate. Particulars: 10 µM unless noted.
A further test has as its system SK-MEL-5 melanoma. Particulars: 10 µM unless noted.
The next test relates to UACC-62 melanoma. To be noted: 10 µM unless noted.
The test system of a further test is LOX IMVI melanoma. To be noted: 10 µM unless noted.
The subject of a further test is SK-MEL-28 melanoma. To be noted: 10 µM unless noted.
In the next test the test system is SK-MEL-2 melanoma. To be noted: 10 µM unless noted.
In the next test the test system is EKVX NSCLC. Particulars: 10 µM unless noted.
Another test has as its system UO-31 renal. Particulars: 10 µM unless noted.
The next test relates to TK-10 renal. Particulars: 10 µM unless noted.
The test system of the next test is ACHN renal. To be noted: 10 µM unless noted.
The next test deals with CAKI-1 renal. To be noted: 10 µM.
A further test has as its system A498 renal. Particulars: 10 µM unless noted.
Another test relates to MOLT-4 leukemia. To be noted: 10 µM unless noted.
Another test concerns SN12C renal. To be noted: 10 µM unless noted.
The subject of another test is CCRF-CEM leukemia. Particulars: 10 µM unless noted.

The panel holds about 83,000 compounds, 20% with a hit somewhere; the sample as a whole holds those more often.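 Cells were grown in 96-well plates and exposed to the test compound at a single concentration for 48 hours; results are reported as percent growth, with values below 10 considered active.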 Unmarked numbers belong to inactive results. The source made the active and inactive calls.

In the case of `CN1CCN(Cc2ccc(NC(=O)c3cncc(C#Cc4cnc5ccc(O[C@H]6CCOC6)nn45)c3)cc2C(F)(F)F)CC1`, the growth was -67.8% (active) with HT29 colon; -95.9% (active) with SNB-75 CNS; -69.2% (active) in the test with SNB-19 CNS; -85.4% (active) in the test with U251 CNS; -9.05% (active) in the test on PC-3 prostate; -95.2% (active) with SK-MEL-5 melanoma. In addition, the growth with UACC-62 melanoma is -45.3% (active); in the test with LOX IMVI melanoma it was -88.1% (active); with SK-MEL-28 melanoma, -80.3% (active); in the test on SK-MEL-2 melanoma it was -88% (active); in the test on EKVX NSCLC, -69.7% (active); in the test with UO-31 renal, -94% (active). Also, the growth is -87.2% (active) in the test with TK-10 renal; -97.1% (active) with ACHN renal; -96.2% (active) with CAKI-1 renal; -92.9% (active) in the test on A498 renal; -1.92% (active) in the test with MOLT-4 leukemia.

As to `O=C(O)CNS(=O)(=O)c1ccc(Oc2ccc(S(=O)(=O)NCC(=O)O)cc2)cc1`, the growth with HT29 colon is 99.3%; with SNB-75 CNS it was 66.6%; in the test on SNB-19 CNS, 98.1%; in the test with U251 CNS, 99.3%; in the test with PC-3 prostate, 98.6%; in the test with SK-MEL-5 melanoma, 101%. For the same molecule, the growth is 99% with UACC-62 melanoma; 99.8% in the test on LOX IMVI melanoma; 101% in the test with SK-MEL-28 melanoma; 104% with SK-MEL-2 melanoma; 96.9% in the test on EKVX NSCLC; 93.5% with SN12C renal. The growth is 91.4% in the test with UO-31 renal; 101% in the test on TK-10 renal; 98.9% in the test with ACHN renal; 91.4% with CAKI-1 renal; 69.9% in the test with A498 renal; 100% in the test on CCRF-CEM leukemia. The growth in the test on MOLT-4 leukemia is 95.7%.

With `Nc1ccc(-c2nnc(SCc3ccc(O)c4ncccc34)o2)cc1`, the growth was 8.36% (active) in the test with HT29 colon; 8.55% (active) with SNB-19 CNS; -6.47% (active) in the test with U251 CNS; 0.0718% (active) with PC-3 prostate; -20.5% (active) in the test with SK-MEL-5 melanoma; -54.4% (active) in the test with UACC-62 melanoma. Also, the growth in the test with LOX IMVI melanoma is 0.185% (active); in the test with SK-MEL-28 melanoma, 10.6%; in the test with SK-MEL-2 melanoma, 3.45% (active); in the test on EKVX NSCLC, -5.86% (active); in the test on SN12C renal, 6.01% (active); in the test on UO-31 renal, -12.5% (active). Moreover, the growth was 1.68% (active) in the test with TK-10 renal; 2.17% (active) in the test with ACHN renal; 4.38% (active) with CAKI-1 renal; -40.1% (active) in the test on A498 renal; 5.03% (active) in the test with CCRF-CEM leukemia; 5.7% (active) in the test on MOLT-4 leukemia.

Consider `Cc1cc(O)c2c(c1)C(=O)C(c1c(C)cc3c(c1O)C(=O)C=CC3=O)=CC2=O`, for which the growth with HT29 colon was 65.3%; with SNB-75 CNS, 92.3%; in the test with SNB-19 CNS, 99.9%; in the test with U251 CNS, 94%; in the test on PC-3 prostate, 82.9%; in the test on UACC-62 melanoma it was 61.5%. Also, the growth with LOX IMVI melanoma was 61.3%; in the test on SK-MEL-28 melanoma, 71.2%; in the test with SK-MEL-2 melanoma it was 123%; in the test on EKVX NSCLC, 100%; in the test on SN12C renal, 74.7%; in the test with UO-31 renal it was -14.9% (active). Also, the growth in the test with TK-10 renal is 14.2%; with ACHN renal, -8.41% (active); with CAKI-1 renal, 13.8%; in the test on A498 renal it was 122%; in the test on CCRF-CEM leukemia, 19.3%; with MOLT-4 leukemia, 41.4%.

For `NC(=O)c1c(NC(=O)c2cccc(OC(F)(F)F)c2)sc2c1CCC(=O)C2`, the growth in the test on HT29 colon is 40.3%; in the test with SNB-75 CNS, 43.6%; in the test with SNB-19 CNS it was 43.1%; in the test with U251 CNS, 28.7%; with PC-3 prostate, 21.3%; with SK-MEL-5 melanoma, 95.4%. Also, the growth in the test with UACC-62 melanoma is 60.7%; with LOX IMVI melanoma, 28.5%; in the test with SK-MEL-28 melanoma, 82.6%; with SK-MEL-2 melanoma, 105%; in the test on EKVX NSCLC it was 68.7%; in the test with SN12C renal it was 59.5%. Also, the growth is 30.1% with UO-31 renal; 20.2% in the test with ACHN renal; 45.7% in the test on CAKI-1 renal; 88.3% in the test on A498 renal; 8.53% (active) with CCRF-CEM leukemia; 44.4% with MOLT-4 leukemia.

As for `COc1ccc(C2CC(c3ccc(Nc4nc(NCCO)nc(Nc5ccc(Cl)cc5)n4)cc3)=Nc3c(N)nc(N)nc3N2)cc1` (stereo not drawn), the growth was 54.8% in the test on HT29 colon; 117% in the test on SNB-75 CNS; 76.8% in the test on SNB-19 CNS; 66.4% in the test with U251 CNS; 63.1% in the test on PC-3 prostate; 59.8% in the test with SK-MEL-5 melanoma. The growth was 107% in the test with UACC-62 melanoma; 12.9% in the test on LOX IMVI melanoma; 119% in the test with SK-MEL-28 melanoma; 89.5% in the test with SK-MEL-2 melanoma; 107% in the test on EKVX NSCLC; 85.1% in the test with SN12C renal. Also, the growth is 56.2% in the test on UO-31 renal; 107% with TK-10 renal; 90.1% in the test with ACHN renal; 61.1% in the test on CAKI-1 renal; 42.7% in the test with A498 renal; -17.9% (active) in the test on CCRF-CEM leukemia. Also, the growth in the test with MOLT-4 leukemia is 3.14% (active).

As for `Oc1ccccc1/C=N/Nc1nc(N/N=C/c2ccccc2O)nc(N2CCOCC2)n1`, the growth with HT29 colon is 34.2%; in the test on SNB-75 CNS, -4.09% (active); with SNB-19 CNS, 41.7%; with U251 CNS it was 22%; in the test with SK-MEL-5 melanoma it was 65.8%; in the test with UACC-62 melanoma, 88.8%. For the same molecule, the growth is 4.04% (active) in the test with LOX IMVI melanoma; 28% in the test with SK-MEL-28 melanoma; 72% in the test with SK-MEL-2 melanoma; 22.2% in the test with EKVX NSCLC; 27.2% with SN12C renal; 19.8% with UO-31 renal. The growth is 47.9% in the test with TK-10 renal; 28.1% with ACHN renal; 4.56% (active) in the test on CAKI-1 renal; 42.3% with CCRF-CEM leukemia; 45.1% in the test on MOLT-4 leukemia.

For the molecule `COc1ccc(N2CCN(C(=O)CSc3ccc(-c4nc5cc(C)c(C)cc5[nH]4)cn3)CC2)cc1`, the growth with HT29 colon was 85.7%; in the test on SNB-19 CNS, 87.5%; in the test on U251 CNS it was 95.9%; in the test with PC-3 prostate it was 56.4%; in the test with UACC-62 melanoma, 45.3%; in the test on LOX IMVI melanoma, 56.8%. In addition, the growth with SK-MEL-28 melanoma is 74.4%; with SK-MEL-2 melanoma it was 87.1%; with EKVX NSCLC it was 53.3%; in the test on SN12C renal, 83.2%; with UO-31 renal, 65.1%; with TK-10 renal, 101%. Also, the growth with ACHN renal was 77.5%; in the test with CAKI-1 renal, 73.4%; in the test on A498 renal it was 90.9%; with CCRF-CEM leukemia, 18.4%; with MOLT-4 leukemia, 6.92% (active).

(Values after PubChem BioAssay (NCI).)
